Paper PMC5540273 (PLoS ONE, 2017)

test system: CSNK1G2; conditions: concentration: 1 μM, replicates: in singlicate; n = 1
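Also: KINOMEscan kinase panel screen.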

| SMILES | %Inh |
| --- | --- |
| COc1ccc(NC(=O)Nc2ccc(C)c(-c3ccc(C(=O)Nc4ccncc4)cc3)c2)cc1 [GSK1398475] | 6% |
| Clc1ccc(-c2cc(-c3c[nH]nc3-c3ccccn3)ccn2)cc1 [GW681251] | 0% |
| CC(C)(C)OC(=O)NC1CCCN(c2cc(-c3ccc4c(N)n[nH]c4c3)nc(N)n2)C1 (stereo not drawn) [GSK2286096] | 0% |
| CSc1ccc(NC2=C(c3ccccc3Cl)C(=O)NC2=O)cc1 [SB-342411] | 0% |
| COC(=O)c1cccc(NC(=O)NCCNc2ccnc(Nc3ccc(F)cc3)n2)c1 [GSK1379883] | 0% |
| Fc1cccc(COc2ccc(Nc3ncnc4sc(-c5ccc[nH]5)cc34)cc2Cl)c1 [GW707818] | 3% |
| c1ccc(-c2ccc3c(-c4ccnc(Nc5ccc6c(c5)OCCO6)n4)cnn3n2)cc1 [GW818941] | 11% |
| Fc1cccc(COc2ccc(Nc3ncnc4cc[nH]c34)cc2Cl)c1 | 18% |
| COc1cc2c(Nc3cccc(NC(=O)c4ccccc4)c3)ncnc2cc1OCCCN1CCOCC1 [GSK223810] | 0% |
| COc1ccc(NC(=O)c2ccc(-c3cc(-c4nnc(C)o4)ccc3C)cc2)cc1 [GW595885] | 0% |
| Cl.Fc1ccccc1COc1ccc(Nc2ncnc3ccc(-c4nnc(C(F)(F)F)o4)cc23)cc1Cl [GW424170] | 0% |
| CNc1nccc(-c2c(-c3ccc(F)cc3)ncn2CCCN2CCOCC2)n1 [SB-222516] | 10% |
| Cc1cc(N2CCC(NS(=O)(=O)c3ccc(F)cc3)CC2)nc(Nc2cccc(C#N)c2)n1.O=C(O)C(F)(F)F [GSK1653537] | 5% |
| Cn1ccc2ncnc(Oc3ccc(NC(=O)Nc4cccnc4)c(Cl)c3)c21 | 5% |
| O=C(c1ccc(-c2cc(-c3c[nH]nc3-c3ccccn3)ccn2)cc1)N1CCCC1 [GW792479] | 9% |
| Nc1nc(-c2ccc3c(N)n[nH]c3c2)cc(N2CCC[C@@H](C(=O)Nc3ccccc3)C2)n1.O=C(O)C(F)(F)F.O=C(O)C(F)(F)F [GSK2288359] | 100% |
| Cl.Cl.c1ccc(-c2cc3ccncc3cc2OC2CCNCC2)cc1 [GSK1122999] | 0% |
| Fc1ccc(-c2ncn(CCCNCc3ccccc3)c2-c2ccncc2)cc1 | 7% |

| SMILES | %Inh |
| --- | --- |
| CCn1c(-c2ccncc2)nc2cnccc21 [SB-735216] | 0% |
| C[C@H]1CC[C@@H](C(=O)Nc2ccccc2)CN1c1cc(-c2ccc3c(N)n[nH]c3c2)nc(N)n1 [GSK2283293] | 0% |
| NC(=O)c1sc(-n2cnc3ccccc32)cc1OCc1ccccc1F [GSK1024306] | 0% |
| Cl.Cn1ccc(-c2cccc(Nc3ccnc4cc(-c5nccs5)ccc34)c2)n1 [GW525701] | 0% |
| FC(F)(F)c1cc(Nc2nccc(-c3c(-c4ccc(Cl)cc4)nn4ncccc34)n2)ccc1Cl [GW829351] | 0% |
| N#Cc1ccc(Oc2ccc(Nc3ncnc4cc[nH]c34)cc2Cl)cc1 | 25% |
| OCCOCCn1ccc2ncnc(Nc3ccc(Oc4cccc(Cl)c4)c(Cl)c3)c21 | 0% |
| Fc1cccc(COc2ccc(Nc3ncnc4nn5ccccc5c34)cc2Cl)c1 [GW689066] | 0% |
| Nc1nc(-c2ccccn2)c(-c2ccnc3ccccc23)s1 [GW548057] | 0% |
| CCCc1ccc(S(=O)(=O)NC2CCN(c3ccnc(Nc4ccc(OC)cc4)n3)C2)cc1 (stereo not drawn) [GSK1379737] | 0% |
| Cc1ccc(O)cc1Nc1cc(C(F)(F)F)nc2ccc(-c3ccncc3)cc12 [GW630823] | 1% |
| CNc1nccc(-c2c(-c3ccc(F)cc3)ncn2C2CCN(C)CC2)n1 [SB-222903] | 0% |
| Nc1nc(-c2cccnc2)c(-c2ccnc3ccccc23)s1 [GW684083] | 0% |
| O=C(Nc1ccccc1)Nc1ccc(Oc2ccc3nccn3n2)cc1 | 0% |
| CC(C)(C)c1ccc(-n2cnc3c(N)ncnc32)cc1 [SKF-97263] | 13% |
| Cc1ccc(NC(=O)c2cccc(C#N)c2)cc1-c1ccc(C(=O)Nc2ccncc2)cc1 [GSK1398463] | 1% |
| Cc1ccc(C)c(NC(=O)NCCNc2ccnc(Nc3ccc(F)cc3)n2)c1 [GSK1379878] | 0% |
| Nc1nccc2scc(-c3ccc4c(c3)CCN4C(=O)Cc3cc(F)ccc3F)c12 [GSK2587663] | 0% |
